Screening data from PubChem.
Only some compounds are listed: those with a hit (about 4.7% of all), similar ones and a draw of the others.
D1 agonist: activates the human D1 dopamine receptor. HEK293 T-REx D1 cells, calcium flux, agonist mode. 360,000 compounds, 1% hits. AID 504660. activation, % at 2 µM. P21728
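Inducible HEK293 T-REx D1 cells, force-coupled to calcium signalling, were plated at 4000 cells/well with tetracycline and held overnight at 30 C. After no-wash calcium dye loading, compound-evoked calcium rise over 180 s flagged agonists.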
D1 antagonist: blocks dopamine activation of the human D1 receptor | HEK293 TREx D1 cells, calcium flux, dopamine EC80; hits give low values | 360,000 compounds, 3.2% hits | activity change, negative = inhibition, % at 10 µM; in the data active means activity change below about -30%
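Calcium flux readout: force-coupled, inducible Hek293 Trex D1 line, cells induced overnight at 30 C with tetracycline, dye-loaded 30–90 min at RT. Antagonism scored against EC80 dopamine challenge given 180 s after compound.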
D1 PAM: potentiators of human D1 dopamine receptor | potentiation, % at 10 µM | P21728 | 360,000 compounds, 0.036% hits | AID 504651 | HEK293 TREx D1 cells, calcium flux, dopamine EC20 potentiation; in the data active means potentiation above about 30%
TRHR PAM: allosterically enhances the human TRH receptor. P34981. TRHR cells, fluo-8 calcium fluorescence, EC20 TRH enhancement. enhancement, % at 2 µM. 360,000 compounds, 0.66% hits. AID 493056; in the data active means enhancement above about 30%
Target sequence (P34981 whole entry, looked up): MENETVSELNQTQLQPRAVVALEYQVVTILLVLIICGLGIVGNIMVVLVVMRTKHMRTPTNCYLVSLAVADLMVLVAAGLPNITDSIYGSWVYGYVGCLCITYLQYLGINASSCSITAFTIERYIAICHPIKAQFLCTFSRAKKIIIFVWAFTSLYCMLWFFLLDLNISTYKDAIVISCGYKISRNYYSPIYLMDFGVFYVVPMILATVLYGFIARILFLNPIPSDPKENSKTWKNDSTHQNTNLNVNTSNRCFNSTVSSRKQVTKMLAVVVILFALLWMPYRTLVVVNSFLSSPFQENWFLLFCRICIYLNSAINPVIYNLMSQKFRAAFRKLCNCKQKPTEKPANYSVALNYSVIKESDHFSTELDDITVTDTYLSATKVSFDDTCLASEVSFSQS
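Enhancer read-out: after compound pinning and an initial kinetic agonist-mode read, an EC20 of TRH (10 nM final) was injected and fluo-8 calcium signal (Ex 480/Em 530) followed at 1 s/cycle for 100 cycles in TRHR-expressing cells.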
TRHR ag: activates the human TRH receptor; TRHR cells, calcium flux fluo-8, FDSS agonist mode; 360,000 compounds, 0.18% hits; activation, % at 2 µM; P34981; AID 493084
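Steps: seed TRHR cells overnight; add fluo-8 no-wash Ca dye, RT 30 min–1.5 h; record 10 s baseline; pin-transfer compounds; monitor fluorescence 1 cycle/s for the agonist window. Calcium increases flag candidate agonists.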
Each line names hits and unclear results; the compound was inactive in the other large screens; ! = repeats disagree. Unless noted, no stated cut-off is given here; in the data, active means activation above about 30%; inactive means the rest.

COc1cccc(-n2nc(C#N)c(Cl)cc2=O)c1	D1 antagonist -32
O=C(NCC(c1ccco1)N1CCCCC1)c1ccc(NS(=O)(=O)c2ccc(F)cc2)cc1 (stereo not drawn)	none
CC1CCN(CCCNS(=O)(=O)c2cc(Br)cc3c2N(C(=O)C2CC2)CC3)CC1	TRHR PAM 33
CCOc1ccc(-c2nc3c(c(SCC(=O)N4CCCCC4)n2)Cc2cc(C)ccc2O3)cc1	none
Cc1ccc(S(=O)(=O)N(C)c2cc(S(=O)(=O)N3CCOCC3)c(C)cc2C)cc1	none
CC1=CC(C)(C)N(C(=O)c2ccc(F)cc2)c2cc3c(cc21)OCO3	D1 agonist 72
CCN(CC)CCN(C(=O)c1ccco1)c1nc2c(C)cccc2s1	none
O=[N+]([O-])c1ccc(OCCCCN2CCc3ccccc3C2)cc1	D1 antagonist -63
Cc1oc(-c2cccc(Br)c2)nc1Cn1c(=O)cc(-c2ccccc2)c2c(C)nn(C)c21	none
Fc1cccc(Nc2c3c(nc4ccccc24)CCC3)c1	D1 antagonist -53
Cc1ccc(SCCC(=O)Nc2ccc(Br)c(C)c2)cc1	D1 antagonist -33.4
COc1ccc(Cn2c(C3CCCCC3)nc3c(c(=O)c4ccccc4n3C)c2=O)cc1	D1 agonist 42.0
c1ccc(SCCCCNC2CCCC2)cc1	none
C#CCOCCOCCOCCNc1nc(N2CCN(C(=O)CCCCCCCCCCNC(=O)[C@@H](CCC(=O)O)n3cc(CCCCCN)nn3)CC2)nc(N2CCN(C(=O)CCCCCCCCCCNC(=O)[C@H](CO)n3cc(CCCCCN)nn3)CC2)n1	D1 agonist 45.2
CC1=C(OC(=O)c2ccccc2)C(C)(C)C(c2ccccc2)OC1=O (stereo not drawn)	D1 antagonist -38
CC(C)[C@H]1C(=O)Nc2ccccc2N1C(=O)N[C@@H](Cc1ccccc1)C(=O)N[C@@H](Cc1ccccc1)C(=O)O	D1 antagonist -31
O=c1[nH]c(Cc2ccc(F)cc2)nc2scc(-c3ccc(F)cc3)c12	none
CCCOc1ccc(/C=C2\SC(N)=NC2=O)cc1OC	D1 antagonist -42
Cc1c(N=C2Nc3cccc4cccc2c34)c(=O)n(-c2ccccc2)n1C	D1 agonist 36
Cc1cc(C)cc(NC(=O)C(C)N2Cc3ccccc3C2=O)c1 (stereo not drawn)	none
Cc1nn(-c2ccccc2)c2c1N(CCCC(=O)NCc1ccc(Cl)cc1)C(=O)CS2	D1 antagonist -48
C=CCn1c(SCc2c(F)c(F)c(F)c(F)c2F)nc(O)cc1=O	D1 agonist 33
NC(=O)CNC(=O)C1CCCc2c1[nH]c1ccc(Cl)cc21 (stereo not drawn)	none
CCOC(=O)N1CCN(c2cc(=O)n(Cc3ccc(F)cc3)c(=O)[nH]2)CC1	D1 antagonist -37
CCS(=O)(=O)c1ccccc1C(=O)N(Cc1cccnc1)c1nc2cc(C)c(C)cc2s1	none (no result: D1 antagonist)
COc1cccc(NC(=O)C(OC(=O)CNC(=O)c2ccccc2)c2ccccc2)c1 (stereo not drawn)	none
CCCCC(=O)OCc1cc(=O)n2nc(C3CCCCC3)sc2n1	none
COc1ccc(CNC(=O)C(=O)NCC(c2cccs2)S(=O)(=O)c2cccs2)cc1 (stereo not drawn)	none (no result: D1 antagonist)
CN(C)c1ccc(C(=O)/C=C/c2cccnc2)cc1	none
Cn1c(=O)n(CC(=O)NCC2CCCO2)c(=O)c2c3c(sc21)COC(C)(C)C3 (stereo not drawn)	D1 antagonist -30.0
CC(=O)c1ccc(Nc2c3c(nc4ccccc24)CCCC3)cc1	D1 antagonist -42
CCOC(=O)c1scc(-c2ccc(C)cc2)c1S(=O)(=O)Nc1ccc(OC)c(Cl)c1	none
Cc1csc(NC(=O)c2cccnc2)n1	D1 antagonist -36
CCOC(=O)C1(CCc2ccccc2)CCN(C(=O)CN2C(=O)CSC2=O)CC1	D1 agonist 48
Cc1ccc(C(=O)Nc2ccc(N3CCN(C(=O)c4ccco4)CC3)cc2)cc1	none
C/C(=N\NC(=O)c1cc2ccccc2cc1O)c1ccc(C)o1	none
Cc1cccc(OCc2nnc(-c3ccccc3)o2)c1	none
COc1ccc(-c2cc(C(F)(F)F)nc(SCC(=O)NCc3ccc(OC)c(OC)c3)n2)cc1	none
COCCCNC(=O)CCCn1c(SCC(=O)c2ccc(Br)cc2)nc2c(sc3ccccc32)c1=O	none
N/C(=N\OC(=O)c1cccnc1)c1ccc(Cl)cc1Cl	D1 antagonist -33.0
Cc1cccc(N2C(=O)C3C4CC(=O)C(c5ccccc54)C3C2=O)c1C (stereo not drawn)	none
CC(C)c1ccc(N2C(=O)C3C4C=CC(CC4)C3C2=O)cc1 (stereo not drawn)	none
Cc1ccc(C)c(S(=O)(=O)c2cn(C)c3cc(N4CCCCC4C)c(F)cc3c2=O)c1 (stereo not drawn)	TRHR PAM 37
COc1ccc(Nc2ccc3c(c2)=NC2(CCCCC2)[N+]=3[O-])cc1	none
N#CC(C(=O)NC1CCCCC1)c1nc2ccccc2nc1N1CCN(c2ccccc2F)CC1 (stereo not drawn)	D1 antagonist -35
Cc1ccc(S(=O)(=O)NNC(=O)Nc2ccc(Cl)cc2)cc1	none
CC(C)NS(=O)(=O)c1ccc(N2C(=O)c3ccccc3C2=O)cc1	D1 antagonist -33
CCOc1ccc(-n2c(C)cc(/C=N/Nc3nc(C)cc(=O)[nH]3)c2C)cc1	D1 antagonist -35
CCSc1nnc2c(n1)OC(c1cc(OC)c(OC)c(OC)c1)Nc1ccccc1-2 (stereo not drawn)	none
COc1ccc(Cn2ccc3nc(C)c(C(=O)N4CCN(c5ccc(OC)cc5)CC4)cc3c2=O)cc1	none
COc1cc(OC)c(CNC2CCCCCC2)cc1Br	D1 agonist 62
CS(=O)(=O)Nc1cccc(-c2cc(F)c(S(=O)(=O)N3CCN(S(=O)(=O)c4ccc5c(c4)OCCO5)CC3)cc2F)c1	none
Cc1ccc(C2CC(=O)Nc3c2c(C)nn3-c2nc(C)cc(C)n2)c(C)c1 (stereo not drawn)	none
CCCc1cc(F)c(S(=O)(=O)N2CCN(S(=O)(=O)c3ccc4c(c3)OCCO4)CC2)cc1F	none
COc1ccc(OC)c(C(=O)Cn2nnc3ccccc3c2=O)c1	TRHR PAM 39
Cc1[nH]c2ccccc2c1/C=N/NC(=O)c1cccc(F)c1	D1 antagonist -66
Cc1ccc(S(=O)(=O)N2[C@@H](c3cccc(Cl)c3)C(C(=O)O)=CC[C@H]2c2ccc(C(C)C)cc2)cc1	D1 antagonist -35
CCNc1nc2c(c(=O)n(C)c(=O)n2C)n1Cc1ccc(Cl)cc1	none
Cc1cc(OCC(=O)OCC(=O)NC2CCCCC2C)ccc1Cl (stereo not drawn)	D1 antagonist -32
CCCSc1ncc(Cl)c(C(=O)Nc2ccc(S(=O)(=O)N(C)c3ccccc3)cc2)n1	none
COc1ccc(C(CNC(=O)c2cc(=O)[nH]c3ccccc23)N2CCCC2)cc1 (stereo not drawn)	D1 antagonist -38
CCOc1ccc(-c2nnc(NC(=O)CCCOc3cccc(C)c3)o2)cc1	D1 antagonist -33
